Reference: PubChem BioAssay AID2314 (National Center for Advancing Translational Sciences (NCATS), 2010)
Hit rate of the full screen: of about 300,000 compounds, about 37,000 (12%) were called active. The full list was thinned out, with actives kept by preference. Unmarked numbers belong to inactive results. Rule as the data show it: active = max response mostly above about 13% (no sharp cut-off); inactive = mostly below about 14%.

Assay: Cycloheximide Counterscreen for Small Molecule Inhibitors of Shiga Toxin; also: read at 38.3 µM for the half of the compounds with a filed dose; 0% is about no effect
Conditions: cell reporter, cycloheximide protein synthesis inhibition counterscreen; active compounds read high

Row | SMILES | max response
1 | Cc1c(-c2nn(C)c(=O)c3ccccc23)oc2ccc(F)cc2c1=O | -8.42%
2 | COc1ccc(Cl)cc1NC(=O)CN(C)C(=O)CCCc1c[nH]c2ccccc12 | -3.1%
3 | CCOC(=O)c1ccc(NC(=O)c2ccc(NC(=O)C3CCCO3)cc2)cc1 (configuration not stated) | 13.9%
4 | COc1ccc(C(=O)C[n+]2ccc(N)c(C)c2C)cc1 | -5.16%
5 | NC(=O)C1CCN(C(=O)COc2cccc3cccnc23)CC1 | -4.62%
6 | COc1ccc(-c2nn(CCC#N)cc2C(=O)Nc2ccc(C(C)=O)cc2)cc1 | 18.3% (active)
7 | COc1ccccc1CNC(=O)c1ccc(SC)cc1OC | 8.03%
8 | O=C1c2ccccc2C(=O)N1CCC(O)C[N+](=O)[O-] (configuration not stated) | -2.75%
9 | C(=N/Nc1cc(N2CCOCC2)nc(N2CCOCC2)n1)/c1ccccc1 | -4.51%
10 | CC(C)(C)c1cc(C(=O)NN)n(Cc2ccc(Cl)cc2Cl)n1 | -2.75%
11 | O=C(NCc1ccc(Cl)c(Cl)c1)c1cccnc1 | -2.41%
12 | COc1ccc(-c2n[nH]c(C)c2-c2ccccc2OC)c(O)c1 | -4.33%
13 | CCNCCC(=O)N1c2ccccc2Sc2ccc(NC(=O)OCC)cc21 | -6.47%
14 | CC(Oc1cc2oc(=O)c3c(c2cc1Cl)CCCC3)C(=O)NCc1ccncc1 (configuration not stated) | -1.94%
15 | O=C(COc1ccc2ccccc2c1)N1CCN(C(=O)c2cccs2)CC1 | -3.04%
16 | Cc1ccc(OCCCn2c(=O)oc3ccccc32)cc1 | 33.3% (active)
17 | O=C1CCN(Cc2ccc([N+](=O)[O-])cc2)CCN1[C@H](CO)Cc1ccccc1 | -3.88%
18 | CC(Sc1nc2cc(Cl)ccc2s1)C(=O)Nc1ccc2c(c1)OCO2 (configuration not stated) | 29% (active)
19 | O=C(NCc1ccc2c(c1)OCO2)C12CC3CC(CC(C3)C1)C2 | -3.3%
20 | C=CCn1c(C23CC4CC(CC(C4)C2)C3)n[nH]c1=S | -2.9%
21 | O=c1[nH]c(SCc2ccccc2)nnc1-c1ccccc1 | 11% (active)
22 | O=C(OCC(O)C(O)COC(=O)c1ccccc1)c1ccccc1 (configuration not stated) | -1.94%
23 | CCCN1CCN(C(=O)CCCNC(=O)c2ccc(Cl)cc2)CC1 | -2.8%
24 | O=C(/C(=C/c1cccc(Cl)c1)c1nc2ccccc2[nH]1)c1ccccc1 | 46.6% (active)
25 | CC(=O)c1ccc(N2CCN(C(=O)CCc3ccccc3)CC2)cc1 | 3.1%

Row | SMILES | max response
26 | O=C(COc1ccccc1)Nc1ccc(C(=O)N2CCCC2)cc1 | 37.5%
27 | Cc1cc(C)cc(N(CC(=O)N2CC=C(c3ccccc3)CC2)S(=O)(=O)c2c(C)noc2C)c1 | 8.05%
28 | CNC[C@H](CC1CCCCC1)NC[C@H](NCCC1CCCC1)[C@H](C)O | -3.05%
29 | O=C(COC(=O)c1c2c(nc3ccccc13)/C(=C\c1cccs1)CCC2)Nc1ccccc1Cl | 10.2%
30 | CC1COc2ccccc2N1C(=O)c1ccc(F)cc1 (configuration not stated) | -4.53%
31 | Cc1ccc(C)c(Cn2cnc3c(oc4ccccc43)c2=O)c1 | 20.1% (active)
32 | Cc1c(C=O)c2ccccc2n1CCOc1ccccc1 | 11.4%
33 | CCOC(=O)C1=C(c2ccc(OC)cc2)C(=O)c2ccccc2C1=O | 1.07%
34 | CC(C)Oc1ccc(CC(=O)NNC(=S)Nc2ccc(Br)cc2)cc1 | -3.17%
35 | O=C1C(C=NCC2CCCO2)=C(O)c2ccccc21 (configuration not stated) | 32.1% (active)
36 | CC1CCN(Cc2nc(-c3ccc(Cl)cc3)no2)CC1 | 14.8% (active)
37 | COc1ccc(OC)c(C2C3=C(N=c4s/c(=C\c5cccc(O)c5)c(=O)n42)c2ccccc2CC3)c1 (configuration not stated) | -1.53%
38 | CN(CC(=O)O)S(=O)(=O)c1ccc2oc3ccccc3c2c1 | 1.18%
39 | COc1cc(NC(=O)C2=CC(c3ccc(C)cc3)=NS(=O)(=O)N2C)cc(OC)c1OC | -1.64%
40 | COC(=O)c1cc(NC(=O)c2ccco2)ccc1N1CCOCC1 | -1.96%
41 | CCOc1ccc(NC(=O)CSc2nncn2C)cc1 | 3.07%
42 | CCOC(=O)COc1nc(C)cc(C(F)(F)F)c1C#N | -3.74%
43 | Cc1ccc(N2C(=O)C3C4C=CC(CC4)C3C2=O)cc1Cl (configuration not stated) | 0.718%
44 | Cc1ccc(S(=O)(=O)Nc2nc(C)cc(N/N=C/c3ccc(O)cc3)n2)cc1 | -2.44%
45 | O=C(CNC(=O)c1ccc(F)cc1)c1ccccc1 | 30% (active)
46 | CCOc1ccc(CNC(=O)C2CCCN(c3nnc(C)c4c(C)n(-c5ccccc5)nc34)C2)cc1 (configuration not stated) | -1.93%
47 | Cc1nn(-c2ccccc2)c(Cl)c1/C=N/NC(=O)c1nn(C)cc1[N+](=O)[O-] | 30.2% (active)
48 | Cc1c(CCC(=O)O)c(=O)oc2c(C)c(OCc3ccccc3Cl)ccc12 | 1.9%
49 | CCOC(=O)c1cc2ccccc2n1CC(=O)c1ccccc1 | 1.26%
50 | COc1ccccc1/C=C/C1=NC(=C\N(C)C)/C(=O)O1 | 10.1% (active)

Row | SMILES | max response
51 | O=C(CSc1nnc(-c2ccco2)n1CC1CCCO1)c1ccccc1 (configuration not stated) | 8.39%
52 | Oc1ccc(-c2c(-c3ccccc3)nn3c(C(F)(F)F)cc(C(F)(F)F)nc23)cc1 | -7.49%
53 | COc1ccc(C(C)C)cc1S(=O)(=O)Nc1ncn[nH]1 | -4.29%
54 | CCOCCCNc1c(CC)c(C)c(C#N)c2nc3ccccc3n12 | -2.64%
55 | CCCOc1ccc(Cc2c(Cl)nc(SC)nc2NC)cc1 | -0.737%
56 | O=C(NCCc1ccccn1)c1nc(Cn2cc([N+](=O)[O-])cn2)no1 | -3.93%
57 | COCCNC(=O)c1ccc(S(=O)(=O)c2ccc(Cl)cc2)c(NC(C)=O)c1 | -7.19%
58 | COc1ccc(C2(C)NC(=O)N(CC(=O)c3ccc4c(c3)OCO4)C2=O)cc1 (configuration not stated) | 1.46%
59 | CCc1cc(=O)oc2c(C)c(OCC(=O)N3CC[C@@]4(O)CCCC[C@H]4C3)ccc12 | -0.987%
60 | CCc1ccc(NC(=O)C(=O)N/N=C(\C)CC(=O)NCCOC)cc1 | 20.1%
61 | CC(=O)c1sc(N/N=C\c2ccc(C)cc2)nc1C | 48.9% (active)
62 | CC1CCN(S(=O)(=O)c2ccc3c(ccn3CC(=O)O)c2)CC1 | -6.07%
63 | CCN(CC)C(=O)COc1coc(CN2CCN(Cc3ccccc3)CC2)cc1=O | -3.15%
64 | O=C(Nc1cccc(-n2cnnn2)c1)c1cccnc1 | -4.68%
65 | O=CN1CCN(C2CC(=O)N(c3ccc4c(c3)OCO4)C2=O)CC1 (configuration not stated) | 11.4%
66 | Cc1ccc(C(=O)NCCc2nnc(SCC(=O)Nc3cccc(C(=O)O)c3)n2C)cc1 | -0.755%
67 | Cc1ccnc(N2CCN(C(=O)CSc3nc4ccccc4nc3N3CCCCC3)CC2)c1 | -5.65%
68 | COC(=O)C(C(=O)Nc1cccc(C)n1)C1CCCCCC1 (configuration not stated) | 0.569%
69 | CN(C)CCN(C(=O)C1=COCCO1)c1nc2ccc(Cl)cc2s1 | 36.4% (active)
70 | CCCN1Cc2cccc(C(=O)Nc3ccc(S(=O)(=O)N4CCCCCC4)cc3)c2C1=O | -1.84%
71 | CCn1nc(C)c(CNC(=O)C2CCC(=O)N(Cc3cccc(F)c3)C2)c1C (configuration not stated) | -0.425%
72 | COC(=O)c1cc(S(=O)(=O)NCC2CCN(Cc3ccc(Cl)cc3)CC2)cn1C | -2.79%
73 | Cc1cc(Cl)ccc1OCCCC(=O)NCc1ccncc1 | 2.81%
74 | Cc1noc(C)c1COc1cccc(C(=O)Nc2cccnc2)c1 | -2.49%
75 | Cc1cccc(NC(=O)CCN2CC(C)CC(C)C2)c1 (configuration not stated) | -2.06%

Row | SMILES | max response
76 | CCCOc1ccc(NC(=O)CC2C(=O)N(C)C(=S)N2Cc2ccc3c(c2)OCO3)cc1 (configuration not stated) | -2.42%
77 | Nc1nc(NCC(=O)O)nc(N2CCCCCC2)c1[N+](=O)[O-] | -3.03%
78 | Cc1ccc2c(c1)C(c1ccccc1)N(C(=O)c1ccc(S(=O)(=O)N3CCOCC3)cc1)CC(=O)N2 (configuration not stated) | -1.59%
79 | CC(=O)Nc1ccc(NC(=O)C(C)OC(=O)c2ccccc2C(=O)c2ccc(Cl)c([N+](=O)[O-])c2)cc1 (configuration not stated) | 8.13%
80 | Cc1noc(C)c1-c1ccc2ncnc(NCc3ccc4[nH]ccc4c3)c2c1 | 56.1% (active)
81 | CCCn1nnnc1NCc1ccc(CC)cc1 | 15.5%
82 | COc1ccc(C(=O)CCC(=O)Nc2cccnc2)c(OC)c1 | -5.23%
83 | Cc1cc(C(=O)COC(=O)CNC(=O)c2ccc(F)cc2)c(C)n1Cc1ccco1 | 106% (active)
84 | CNC(=O)c1c(NC(NC(=O)c2ccco2)C(=O)c2ccc(Cl)cc2)sc2c1CCCC2 (configuration not stated) | -2.69%
85 | O=C(Nc1ccc(-c2csc(Nc3cccc(C(F)(F)F)c3)n2)cc1)c1cccc(C(F)(F)F)c1 | -4.63%
86 | NC(=O)c1ccccc1NC(=O)c1ccccc1F | 14.9%
87 | O=C(Cc1ccc(F)cc1)N/N=C/c1ccc2c(c1)OCO2 | 14.7%
88 | C/C(=N/Nc1ccc(Cl)cc1)c1cnnc(-c2ccccc2)n1 | -2.47%
89 | COc1ccc(NC(=O)Nc2cccc3cccnc23)cc1 | 55.8% (active)
90 | O=C(Cc1ccccc1)n1nc(-c2ccccc2)nc1NCc1ccco1 | 15.3% (active)
91 | Clc1ccccc1SCc1nc2ccccc2[nH]1 | 52.8% (active)
92 | CCOC(=O)Cc1csc(NC(=O)Nc2ccccc2)n1 | 21.8% (active)
93 | Cc1ccc(NC(=O)[C@H](Cc2ccccc2)NC(=O)C2CCNCC2)cc1 | -1.28%
94 | COc1ccc2c(Cl)c(-c3nnco3)sc2c1 | 0.855%
95 | O=C(Cc1ccccc1F)NC1CCSc2ccccc21 (configuration not stated) | -2.13%
96 | COc1cc([C@H](Cc2ccccc2)NC(C)=O)oc(=O)c1 | -1.33%
97 | CC(=O)Nc1ccc(/C=N/Nc2ccc(C(=O)c3c(C)cc4ccccn34)cc2[N+](=O)[O-])cc1 | 3.53%
